Here are results for 17 compounds from ChEMBL document CHEMBL1961873, “Compounds: GSK PKIS; Assays: Nanosyn kinase panel” (2012).

Assay [1] concerns the target Tyrosine-protein kinase Fer (Homo sapiens) (UniProt P16591). The note with it: at 1 µM.
Assay [2] deals with Tyrosine-protein kinase Fes/Fps (Homo sapiens) (UniProt P07332). The settings on record: at 0.1 µM.
Assay [3] has the same target. The settings on record: at 1 µM.
The target in assay [4] is Fibroblast growth factor receptor 1 (Homo sapiens) (UniProt P11362). The settings on record: at 0.1 µM.
Sequence of Fibroblast growth factor receptor 1 (Homo sapiens) (P11362 22-822 limits assumed): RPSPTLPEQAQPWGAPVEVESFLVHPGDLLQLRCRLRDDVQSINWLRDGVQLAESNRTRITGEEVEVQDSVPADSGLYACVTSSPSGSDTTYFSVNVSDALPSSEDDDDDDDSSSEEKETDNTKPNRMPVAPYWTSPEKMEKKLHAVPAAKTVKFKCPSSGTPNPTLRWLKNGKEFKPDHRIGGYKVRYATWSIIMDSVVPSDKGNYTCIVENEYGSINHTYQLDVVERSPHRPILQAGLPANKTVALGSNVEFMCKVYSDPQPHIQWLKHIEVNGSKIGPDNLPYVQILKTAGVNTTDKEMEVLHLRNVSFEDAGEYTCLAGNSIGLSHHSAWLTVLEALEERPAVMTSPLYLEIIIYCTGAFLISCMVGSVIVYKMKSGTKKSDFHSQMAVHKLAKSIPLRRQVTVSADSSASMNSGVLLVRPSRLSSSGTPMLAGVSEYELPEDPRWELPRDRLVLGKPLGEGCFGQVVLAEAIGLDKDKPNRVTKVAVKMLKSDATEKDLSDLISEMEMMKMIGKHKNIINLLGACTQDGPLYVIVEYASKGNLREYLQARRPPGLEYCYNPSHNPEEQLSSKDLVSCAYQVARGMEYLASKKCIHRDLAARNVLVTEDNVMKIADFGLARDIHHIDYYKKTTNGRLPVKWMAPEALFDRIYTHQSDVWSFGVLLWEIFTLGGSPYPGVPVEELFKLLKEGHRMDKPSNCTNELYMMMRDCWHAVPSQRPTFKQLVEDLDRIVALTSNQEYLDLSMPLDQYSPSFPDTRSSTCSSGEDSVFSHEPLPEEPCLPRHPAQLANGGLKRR
Assay [5] shares this target. The settings on record: at 1 µM.
The target of assay [6] is Fibroblast growth factor receptor 2 (Homo sapiens) (UniProt P21802). The note with it: at 0.1 µM.
Sequence of Fibroblast growth factor receptor 2 (Homo sapiens) (P21802 22-821 limits assumed): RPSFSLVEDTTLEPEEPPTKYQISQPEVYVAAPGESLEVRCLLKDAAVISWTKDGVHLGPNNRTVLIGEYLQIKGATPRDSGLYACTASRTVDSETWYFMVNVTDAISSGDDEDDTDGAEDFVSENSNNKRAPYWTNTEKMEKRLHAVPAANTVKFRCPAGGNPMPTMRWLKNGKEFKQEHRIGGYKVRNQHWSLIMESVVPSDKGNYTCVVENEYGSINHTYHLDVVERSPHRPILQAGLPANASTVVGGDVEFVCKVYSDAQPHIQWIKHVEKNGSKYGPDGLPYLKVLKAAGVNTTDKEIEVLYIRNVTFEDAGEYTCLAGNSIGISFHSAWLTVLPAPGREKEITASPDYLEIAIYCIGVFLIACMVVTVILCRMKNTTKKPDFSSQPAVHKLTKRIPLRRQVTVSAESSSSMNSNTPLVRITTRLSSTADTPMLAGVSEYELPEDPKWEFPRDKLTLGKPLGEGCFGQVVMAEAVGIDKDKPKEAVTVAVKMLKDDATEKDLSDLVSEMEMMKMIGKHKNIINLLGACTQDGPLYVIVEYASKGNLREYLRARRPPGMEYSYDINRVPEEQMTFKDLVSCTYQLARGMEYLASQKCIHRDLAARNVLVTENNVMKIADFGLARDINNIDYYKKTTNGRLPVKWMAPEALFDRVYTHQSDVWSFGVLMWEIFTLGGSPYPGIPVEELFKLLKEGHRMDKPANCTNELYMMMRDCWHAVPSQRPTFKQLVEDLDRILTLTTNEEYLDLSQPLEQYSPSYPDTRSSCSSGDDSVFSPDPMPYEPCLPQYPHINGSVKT
The target is the same in assay [7]. The settings on record: at 1 µM.
In assay [8] the target is Fibroblast growth factor receptor 3 (Homo sapiens) (UniProt P22607). The settings on record: at 0.1 µM.
Sequence of Fibroblast growth factor receptor 3 (Homo sapiens) (P22607 23-806 limits assumed): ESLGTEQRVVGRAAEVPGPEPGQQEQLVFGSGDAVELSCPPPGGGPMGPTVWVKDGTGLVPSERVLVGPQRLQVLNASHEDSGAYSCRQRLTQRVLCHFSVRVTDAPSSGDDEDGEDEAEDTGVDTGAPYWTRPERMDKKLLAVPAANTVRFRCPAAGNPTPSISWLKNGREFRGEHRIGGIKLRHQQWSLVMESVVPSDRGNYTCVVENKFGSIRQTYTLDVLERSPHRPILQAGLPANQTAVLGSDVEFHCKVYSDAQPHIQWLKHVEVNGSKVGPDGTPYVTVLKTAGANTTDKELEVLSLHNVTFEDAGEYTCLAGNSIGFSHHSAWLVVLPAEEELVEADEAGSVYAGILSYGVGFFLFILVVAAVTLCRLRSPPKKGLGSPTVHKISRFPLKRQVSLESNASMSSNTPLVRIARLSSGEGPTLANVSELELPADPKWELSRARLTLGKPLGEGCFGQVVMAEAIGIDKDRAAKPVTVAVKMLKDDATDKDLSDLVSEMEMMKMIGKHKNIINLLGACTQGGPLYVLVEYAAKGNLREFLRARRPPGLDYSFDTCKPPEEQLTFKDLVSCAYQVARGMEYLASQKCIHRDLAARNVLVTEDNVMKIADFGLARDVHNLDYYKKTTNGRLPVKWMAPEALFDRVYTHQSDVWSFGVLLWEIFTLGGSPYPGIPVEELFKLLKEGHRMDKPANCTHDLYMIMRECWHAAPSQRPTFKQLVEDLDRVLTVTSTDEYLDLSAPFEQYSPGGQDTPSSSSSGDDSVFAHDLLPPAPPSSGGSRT
The target is the same in assay [9]. The settings on record: at 1 µM.
The target in assay [10] is Fibroblast growth factor receptor 4 (Homo sapiens) (UniProt P22455). The note with it: at 0.1 µM.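 Note: values are mean percent inhibition of FGFR4.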
Sequence of Fibroblast growth factor receptor 4 (Homo sapiens) (P22455 22-802 limits assumed): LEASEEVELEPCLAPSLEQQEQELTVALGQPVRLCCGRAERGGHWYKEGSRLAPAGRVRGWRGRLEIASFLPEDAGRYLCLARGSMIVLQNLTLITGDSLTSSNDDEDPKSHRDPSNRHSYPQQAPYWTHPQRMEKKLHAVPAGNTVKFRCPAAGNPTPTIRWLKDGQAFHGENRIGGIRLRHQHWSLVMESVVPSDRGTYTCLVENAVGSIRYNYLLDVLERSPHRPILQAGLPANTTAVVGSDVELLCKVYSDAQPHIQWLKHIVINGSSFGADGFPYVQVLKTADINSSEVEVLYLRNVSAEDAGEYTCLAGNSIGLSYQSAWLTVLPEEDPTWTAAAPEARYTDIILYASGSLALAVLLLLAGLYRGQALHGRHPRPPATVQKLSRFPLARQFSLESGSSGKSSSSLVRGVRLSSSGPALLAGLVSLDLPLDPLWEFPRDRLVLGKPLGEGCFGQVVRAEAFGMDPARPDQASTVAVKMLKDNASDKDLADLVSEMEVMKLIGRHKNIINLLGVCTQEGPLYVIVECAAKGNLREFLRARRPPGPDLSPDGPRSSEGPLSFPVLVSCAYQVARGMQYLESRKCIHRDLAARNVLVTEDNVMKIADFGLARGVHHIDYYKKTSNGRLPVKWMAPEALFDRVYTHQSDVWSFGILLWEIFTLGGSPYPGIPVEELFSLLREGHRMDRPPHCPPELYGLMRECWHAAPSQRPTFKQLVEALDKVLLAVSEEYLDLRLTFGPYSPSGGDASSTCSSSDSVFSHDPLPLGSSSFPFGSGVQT

Sequence of Tyrosine-protein kinase Fer (Homo sapiens) (P16591 whole entry, looked up): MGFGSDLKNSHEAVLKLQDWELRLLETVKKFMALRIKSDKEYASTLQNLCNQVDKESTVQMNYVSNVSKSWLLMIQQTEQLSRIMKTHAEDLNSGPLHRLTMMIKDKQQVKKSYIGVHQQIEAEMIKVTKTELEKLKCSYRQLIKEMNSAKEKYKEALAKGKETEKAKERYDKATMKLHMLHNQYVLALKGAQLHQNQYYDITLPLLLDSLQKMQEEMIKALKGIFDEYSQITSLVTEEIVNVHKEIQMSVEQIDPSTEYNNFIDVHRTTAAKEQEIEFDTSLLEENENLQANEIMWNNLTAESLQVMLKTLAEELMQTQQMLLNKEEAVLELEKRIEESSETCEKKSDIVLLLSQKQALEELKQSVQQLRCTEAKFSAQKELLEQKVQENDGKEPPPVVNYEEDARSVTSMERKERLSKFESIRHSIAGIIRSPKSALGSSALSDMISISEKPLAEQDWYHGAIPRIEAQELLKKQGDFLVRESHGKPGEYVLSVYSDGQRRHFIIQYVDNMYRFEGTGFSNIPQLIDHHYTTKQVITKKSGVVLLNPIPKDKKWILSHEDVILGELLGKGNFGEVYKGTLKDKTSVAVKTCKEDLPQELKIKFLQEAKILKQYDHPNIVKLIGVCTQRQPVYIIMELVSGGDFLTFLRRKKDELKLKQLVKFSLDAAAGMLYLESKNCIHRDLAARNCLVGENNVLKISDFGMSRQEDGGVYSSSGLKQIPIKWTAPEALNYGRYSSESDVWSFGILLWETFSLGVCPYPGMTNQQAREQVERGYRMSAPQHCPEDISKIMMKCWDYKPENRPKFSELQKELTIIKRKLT
Sequence of Tyrosine-protein kinase Fes/Fps (Homo sapiens) (P07332 whole entry): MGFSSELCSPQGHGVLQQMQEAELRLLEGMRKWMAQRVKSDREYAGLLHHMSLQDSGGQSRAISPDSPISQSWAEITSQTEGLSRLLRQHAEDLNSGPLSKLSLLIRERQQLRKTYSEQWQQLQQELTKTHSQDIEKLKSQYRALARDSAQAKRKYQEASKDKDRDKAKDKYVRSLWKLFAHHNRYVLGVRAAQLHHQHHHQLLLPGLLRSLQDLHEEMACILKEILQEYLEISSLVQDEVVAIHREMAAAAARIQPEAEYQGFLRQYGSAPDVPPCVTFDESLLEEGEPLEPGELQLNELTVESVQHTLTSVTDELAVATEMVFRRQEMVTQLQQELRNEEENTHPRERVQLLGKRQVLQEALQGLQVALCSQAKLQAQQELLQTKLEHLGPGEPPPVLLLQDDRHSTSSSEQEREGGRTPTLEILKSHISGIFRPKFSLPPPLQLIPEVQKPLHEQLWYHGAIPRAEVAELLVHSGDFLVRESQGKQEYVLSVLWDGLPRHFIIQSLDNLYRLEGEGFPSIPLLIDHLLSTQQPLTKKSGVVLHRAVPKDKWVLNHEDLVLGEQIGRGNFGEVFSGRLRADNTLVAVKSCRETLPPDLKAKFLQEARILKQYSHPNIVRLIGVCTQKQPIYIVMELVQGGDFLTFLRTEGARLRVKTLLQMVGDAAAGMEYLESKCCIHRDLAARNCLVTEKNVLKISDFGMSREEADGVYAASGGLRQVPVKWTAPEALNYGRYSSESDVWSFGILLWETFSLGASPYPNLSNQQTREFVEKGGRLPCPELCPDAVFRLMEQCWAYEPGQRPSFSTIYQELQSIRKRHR

What is called inhibition is the relative decrease from the control value, in per cent. With `CS(=O)(=O)CCNCc1ccc(-c2ccc3ncnc(Nc4ccc(OCc5ccccc5)c(Br)c4)c3c2)o1`, the inhibition in [1] is 4.54%; in assay [2], 2.7%; in [3] it was 1.88%; in assay [4], -3.67%; in assay [5], 4.36%; in assay [6], 1.07%. Moreover, the inhibition in [7] was 4.45%; in [8] it was 0.3%; in [9], 1.62%; in assay [10] it was -4.71%.
In the case of `COc1cccc(-n2cnc3c(N/N=C/c4ccncc4)ncnc32)c1`, the inhibition is 4.82% in [1]; -0.04% in [2]; -1.27% in assay [3]; -7.19% in [4]; -2.61% in assay [5]; -3.25% in [6]. Moreover, the inhibition in [7] was 10.7%; in assay [8] it was -3.58%; in assay [9], 3.63%; in assay [10], -4.06%.
Regarding `CN(C)c1ccc2c(c1)/C(=C/Nc1ccc(S(N)(=O)=O)cc1)C(=O)N2`, the inhibition was determined as 8.18% in assay [1]; 0.6% in assay [2]; 0.4% in assay [3]; 3.54% in assay [4]; 15.3% in assay [5]; 5.56% in assay [6]. In addition, the inhibition in [7] was found to be 31.6%; in [8], 7.1%; in [9] it was 29.6%; in assay [10], 1.99%.
Take `CN(C)CCCNc1nccc(-c2c(-c3ccc(F)cc3)nn3cc(C(F)(F)F)ccc23)n1`: the inhibition in [1] was 1.37%; in assay [2], 0.87%; in assay [3], 1.2%; in [4], 0.95%; in [5] it was 0.04%; in [6], -2.72%. Besides, the inhibition in assay [7] is 0.99%; in assay [8], -1.5%; in assay [9], -0.97%; in assay [10] it was -3.68%.
`O=C(Nc1n[nH]c2cc(-c3cc(F)ccc3F)ccc12)C1CC1`: the inhibition in [1] was 3.05%; in assay [2], 2.89%; in assay [3], 3.45%; in assay [4] it was 0.53%; in assay [5] it was 1.69%; in assay [6], 1.35%. In addition, the inhibition in [7] was 6.04%; in assay [8], 3.51%; in assay [9] it was 2.02%; in assay [10] it was -1.89%.
Turning to `Cc1ccc(NC(=O)c2ccoc2)cc1-c1ccc(C(=O)NCC2CC2)cc1`, the inhibition in assay [1] is -0.39%; in assay [2], 2.83%; in assay [3], 1.55%; in [4], 11.2%; in assay [5] it was 3.99%; in assay [6], 0.64%. The inhibition in assay [7] came out at 3.44%; in [8] it was 2.69%; in assay [9], 5.14%; in assay [10] it was 1.47%.
For `CCc1cccc(CC)c1/C=C/c1cncc(C(=O)NC)c1`, the inhibition amounted to 1.64% in [1]; 2.16% in assay [2]; 2.33% in assay [3]; 5.4% in assay [4]; 11.8% in assay [5]; 5.9% in assay [6]. Moreover, the inhibition in assay [7] was 9.23%; in assay [8], 6.74%; in assay [9], 9.45%; in [10] it was -1.16%.
`Fc1ccc(-c2ncn(CCCN3CCOCC3)c2-c2ccncc2)cc1`: the inhibition is -1.08% in [1]; -0.1% in assay [2]; -0.6% in assay [3]; 0.01% in assay [4]; -2.73% in [5]; -1.34% in assay [6]. Moreover, the inhibition in [7] was 2.45%; in assay [8], 0.86%; in assay [9], 2.18%; in [10] it was -3%.
As to `COc1cc(Nc2ncc3c(C)nc(-c4cccc(C(F)(F)F)c4)n3n2)cc(OC)c1OC`, the inhibition in assay [1] is 16.6%; in assay [2], 2.74%; in [3], 4.66%; in assay [4], 0.79%; in assay [5], 3.96%; in assay [6], 1.87%. For the same compound, the inhibition in assay [7] came out at 10.6%; in [8], 3.25%; in assay [9], 4.79%; in [10] it was 0.66%.
Take `O=C1Nc2ccccc2/C1=C/Nc1ccc(-n2cncn2)cc1`: the inhibition in [1] came to 11.2%; in assay [2] it was 2.67%; in assay [3], 2.63%; in [4] it was 2.75%; in assay [5], 9.98%; in assay [6], 5.38%. In addition, the inhibition in [7] came out at 24.9%; in assay [8], 7.96%; in [9], 22%.
Turning to `COc1ccc(C2=C(N3CCc4ccccc43)C(=O)NC2=O)cc1`, the inhibition in assay [1] was found to be 4.91%; in assay [2], 3.03%; in [3], 5.04%; in assay [4], 4.17%; in assay [5], 8.02%; in assay [6], 4.11%. The inhibition in assay [7] came to 6.4%; in [8] it was 8.71%; in [9], 8.26%; in [10], 2.43%.
Regarding `Cc1nnc(-c2ccc(C)c(-c3ccc(C(=O)NCc4ccc(Cl)cc4)cc3)c2)o1`, the inhibition in assay [1] is 3.71%; in [2], 2.32%; in [3] it was 1.83%; in assay [4], -2.72%; in assay [5] it was -1.85%; in assay [6], 0.07%. Besides, the figures for the inhibition in assay [7], in assay [8] and in [9] were 11.1%, 1.78% and -1.81%, respectively.
Regarding `CN(C)CCOc1ccc(-c2cc(-c3ccc4c(c3)CCC4=NO)c(-c3ccncc3)o2)cc1`, the inhibition in [1] is -0.96%; in assay [2], 0.22%; in assay [3], -1.71%; in [4], -4.37%; in assay [5] it was -0.28%; in [6], -2.17%. The inhibition in assay [7] was -0.7%; in assay [8] it was -1.69%; in assay [9] it was -0.19%; in assay [10], 1.99%.
On to `NC(=O)Cc1ccccc1Oc1nccc(-c2c(-c3ccc(F)cc3)ncn2C2CCNCC2)n1`, for which the inhibition in assay [1] turned out to be 4.36%; in assay [2], 1.68%; in [3], 2.12%; in assay [4] it was 5.6%; in assay [5], 3.15%; in [6], 1.69%. Also, the inhibition in [7] was found to be 5.26%; in assay [8], 3.66%; in assay [9], 3.8%; in assay [10] it was 0.37%.
As to `C/C(Nc1ccc(S(N)(=O)=O)cc1)=C1/C(=O)Nc2ccccc21`, the inhibition in assay [1] was 10.5%; in assay [2] it was -2.91%; in [3], -3.39%; in assay [4], -4.77%; in assay [5], 6.33%; in assay [6], 0.2%. Moreover, the inhibition worked out at 21.1% in assay [7], 0.94% in [8], 21% in assay [9] and 1.73% in assay [10].
As to `NC(=O)c1cc(-c2ccc(F)cc2)cc(-c2ccncc2)c1N`, the inhibition came to 1.93% in assay [1]; 3.18% in assay [2]; 3.59% in [3]; 5.1% in assay [4]; 3.07% in [5]; 1.81% in assay [6]. In addition, the inhibition in [7] was 4.41%; in assay [8], 4.84%; in assay [9] it was 2.54%; in assay [10] it was -4.89%.
Turning to `C[C@@H](Oc1cc(-n2cnc3ccc(OC4CCN(C)CC4)cc32)sc1C(N)=O)c1ccccc1Cl`, the inhibition in assay [1] is 3.96%; in [2], 2.48%; in assay [3] it was 3.52%; in [4], 2.78%; in assay [5], 9.26%; in assay [6] it was 4.51%. Further, the inhibition is 8.58% in [7], 4.86% in assay [8], 9.86% in assay [9] and -0.28% in [10].
